Exocytosis inh: lytic granule exocytosis inhibition; TALL-104 LAMP-1 surface exposure, flow cytometry; cells stimulated with thapsigargin and PMA; inhibition, % at 10 µM; 360,000 compounds, 0.66% hits; AID 651702;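 active = inhibition above about 55%, limit read from the data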
HTR2A ag: mouse HTR2A agonism via beta-arrestin recruitment. P35363. CHO-K1 mHTR2A beta-arrestin complementation, luminescence; percent of 30 µM serotonin response. activation, % at 7.6 µM. 360,000 compounds, 0.66% hits. AID 624169;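 active = activation above a run cutoff, the mean activation of all tested compounds plus 3 SD, cut at about 14% in these data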
VLA-4 inh: inhibition in a human VLA-4 binding assay; inhibition, % (about 7 µM as worked out from the volumes in the protocol); VLA-4 expressing cells, ligand binding flow cytometry; P13612; 330,000 compounds, 0.2% hits; AID 2557; in the data active = inhibition above about 50%
V-ATPase pH: regulators of yeast V-ATPase proton transport; response, % at 10 µM; 350,000 compounds, 0.37% hits; S. cerevisiae, pHLuorin cytosolic pH fluorescence; in the data active = response mostly above about 7.3%, no sharp cut-off; inactive = mostly below about 5.4%; also: actives read high
MEX-5 binding: C. elegans MEX-5 TCR-2 RNA binding activity. activity score (negative = inhibition of binding), % at 10 µM. AID 1832. Q9XUB2. 300,000 compounds, 0.38% hits. MEX-5/FITC-TCR2 RNA binding, fluorescence polarization; stronger effect = lower value;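 active = inhibition past about -25% in most replicates, and total fluorescence under double the plate's negative control median, limit read from the data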
Target sequence (Q9XUB2 whole entry, looked up): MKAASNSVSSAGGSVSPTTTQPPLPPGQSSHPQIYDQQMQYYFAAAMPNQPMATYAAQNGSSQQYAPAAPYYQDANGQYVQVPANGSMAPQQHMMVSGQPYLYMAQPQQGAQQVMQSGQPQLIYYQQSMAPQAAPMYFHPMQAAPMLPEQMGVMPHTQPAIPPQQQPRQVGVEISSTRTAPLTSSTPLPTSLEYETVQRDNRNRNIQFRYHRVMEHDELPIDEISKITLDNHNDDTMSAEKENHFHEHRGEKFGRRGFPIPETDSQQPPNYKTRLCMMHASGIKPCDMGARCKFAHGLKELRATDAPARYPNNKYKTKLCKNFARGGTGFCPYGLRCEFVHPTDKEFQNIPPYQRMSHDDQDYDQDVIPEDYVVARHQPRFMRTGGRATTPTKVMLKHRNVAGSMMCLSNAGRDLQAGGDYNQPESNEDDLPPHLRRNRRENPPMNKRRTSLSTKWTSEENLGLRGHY
GASC-1 inh: human JMJD2C demethylase inhibition; AID 2099; inhibition, % at 2.35 µM; Q9H3R0; GST-JMJD2C(1-420) H3K9me3 demethylation, DELFIA europium; 330,000 compounds, 0.069% hits;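 active = more than half of a compound's replicate wells show inhibition beyond 50%, single wells judged on their own value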;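 also: signal counts dimethyl H3K9 product captured on neutravidin plate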
OPRM1 ag: counter-screen for mouse HTR2A agonists: human mu opioid receptor agonists | shares compounds with HTR2A ag | U2OS OPRM1 beta-arrestin PathHunter, luminescence; DMSO 0%, DAMGO 9.3 µM 100% | activation, % at 9.3 µM | 2,300 compounds, 5.3% hits;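 active = mean activation above the mean of DMSO-only wells plus 3 SD, cut at about 0.5% in these data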
m5-HT2A ag conf: confirmation of mouse HTR2A serotonin receptor agonists; shares compounds with HTR2A ag; CHO-K1 PathHunter beta-arrestin recruitment, luminescence; DMSO 0%, 30 µM serotonin 100%; activation, % at 7.6 µM; 2,300 compounds, 19% hits; AID 624381;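 active = mean activation across triplicates above the hit threshold derived in the original primary screen, cut at about 15% in these data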
Each line names hits and unclear results; the compound was inactive in the other large screens (follow-up assays come after a bar, where shown). Compounds with a hit are over-represented: about 2.2% of the library has one in this group of screens.

Cc1cc(C)c(OCC(=O)NCC2COc3ccccc3O2)c(C)c1 (stereo not given)	HTR2A ag 24 (no result: MEX-5 binding) | OPRM1 ag inactive | m5-HT2A ag conf 17
O=C(CCNS(=O)(=O)c1ccc(Br)cc1)NC1CCCCC1	none
O=S1(=O)CCC(NC(=S)N2CCCCC2)C1 (stereo not given)	HTR2A ag 17.1 | OPRM1 ag inactive | m5-HT2A ag conf inactive
O=c1c(CN2CCN(c3cccc(Cl)c3)CC2)coc2c(Cl)cc(Cl)cc12	HTR2A ag 16.4 | OPRM1 ag inactive | m5-HT2A ag conf inactive
Cc1onc(-c2ccccc2)c1C(=O)Nc1ccc(NC(=O)c2c(-c3ccccc3)noc2C)cc1	HTR2A ag 19.1 | OPRM1 ag inactive | m5-HT2A ag conf inactive
CC1=C(C(N)=O)C(c2ccc(Cl)cc2)NC(=O)N1 (stereo not given)	none
O=C(c1cnc2n(c1=O)CCS2)N1CCN(c2ccc(Cl)c(Cl)c2)CC1	HTR2A ag 19.9 | OPRM1 ag inactive | m5-HT2A ag conf inactive
Cc1ccc(-c2ccnc(=S)[nH]2)cc1	HTR2A ag 15.1 | OPRM1 ag inactive | m5-HT2A ag conf inactive
CN(C(=O)c1cccc(NC(=O)Cc2ccc(NC(=O)C3CCCN(C(=O)CCc4ccccc4)C3)cc2)c1)C1CC1 (stereo not given)	HTR2A ag 16 (no result: VLA-4 inh, MEX-5 binding, GASC-1 inh) | OPRM1 ag 1.1 | m5-HT2A ag conf inactive
CCCn1c(SCc2nc(-c3cccs3)no2)nnc1-c1ccncc1	none
C=CCN=c1scc(-c2ccco2)n1/N=C/c1ccc(O)c(O)c1O	HTR2A ag 16, MEX-5 binding -28 | OPRM1 ag 1.9 | m5-HT2A ag conf 129
CC(=O)c1ccc(S(=O)(=O)N2CCN(CCOc3ccccc3)CC2)cc1	none (no result: MEX-5 binding)
COc1ccc(-n2c(C)cc(=O)[nH]c2=O)cc1	HTR2A ag 18 | OPRM1 ag inactive | m5-HT2A ag conf inactive
COc1ccc(CN(C)C(=O)C2CCN(C(=O)Nc3ccccc3)CC2)cc1	none
NC(=O)c1ccccc1NC(=O)COC(=O)C1(c2ccccc2)CC1	none
CO[C@H]1CN(C)C(=O)c2ccc(NC(=O)C3CCC3)cc2OC[C@H](C)N(CC2CCCCC2)C[C@@H]1C	none (no result: VLA-4 inh, V-ATPase pH, MEX-5 binding, GASC-1 inh)
C=C(C)c1cccc(C(C)(C)NC(=O)Nc2cc(C)ccn2)c1	HTR2A ag 35 | OPRM1 ag inactive | m5-HT2A ag conf 30
COC(=O)CNc1n[nH]c(=S)[nH]c1=O	HTR2A ag 16.7 | OPRM1 ag inactive | m5-HT2A ag conf inactive
CC(C)(C)n1[nH]c2c3c(ccc2c1=O)C(=O)c1ccccc1C3=O	none
CCOc1ccc(C(=O)NCC(=O)NNC(=O)C2COc3ccccc3O2)cc1OCC (stereo not given)	HTR2A ag 19.3 | OPRM1 ag inactive | m5-HT2A ag conf inactive
Cc1ccccc1C(=O)Nc1cccc(-c2cn3ccccc3n2)c1	HTR2A ag 15.9 | OPRM1 ag inactive | m5-HT2A ag conf inactive
CC(=O)C(=Cc1ccc(Cl)cc1)C(=O)c1ccccc1	none (no result: VLA-4 inh, V-ATPase pH, MEX-5 binding, GASC-1 inh)
COc1ccc(C2CC(c3ccc4ccccc4c3)=NN2C(=O)COC(=O)C2CCC(=O)N2)cc1 (stereo not given)	HTR2A ag 15.3 | OPRM1 ag inactive | m5-HT2A ag conf inactive
C=CCN1C(=O)C(O)(CC(=O)c2ccc(N)cc2)c2ccccc21 (stereo not given)	HTR2A ag 23 | OPRM1 ag inactive | m5-HT2A ag conf inactive
CN1CCc2c(sc(/N=C/c3cc(C(C)(C)C)ccc3O)c2C#N)C1	HTR2A ag 17 | OPRM1 ag inactive | m5-HT2A ag conf 62
O=[N+]([O-])c1cccc(-c2ccc(/C=N/NC(=S)NCc3ccco3)o2)c1	HTR2A ag 19.9 | OPRM1 ag inactive | m5-HT2A ag conf inactive
NC[C@@H]1O[C@H](C23CC4CC(CC(C4)C2)C3)Cc2c1ccc(O)c2O	HTR2A ag 25.5 | OPRM1 ag inactive | m5-HT2A ag conf 100.3
CC(C)NC(=O)C1(C)CN(S(C)(=O)=O)CC(=O)N1C1CCN(Cc2ccccc2)CC1 (stereo not given)	HTR2A ag 27 (no result: VLA-4 inh, V-ATPase pH, MEX-5 binding, GASC-1 inh) | OPRM1 ag inactive | m5-HT2A ag conf inactive
O=C(NCCO)C(c1ccccc1)c1ccccc1	none
COc1cc(/C=C/C(C)=NNc2ccccc2)ccc1O	none (no result: VLA-4 inh, MEX-5 binding, GASC-1 inh)
C#CCOCCOCCOCCNc1nc(N2CCN(C(=O)[C@H](CCCCN)n3cc(CN)nn3)CC2)nc(N2CCN(C(=O)[C@H](CCC(=O)O)n3cc([C@@H](N)CCCCN)nn3)CC2)n1	none (no result: MEX-5 binding)
COc1ccc(CCC(=O)OCC(=O)c2c(N)n(CC(C)C)c(=O)n(C)c2=O)cc1	HTR2A ag 17 | OPRM1 ag inactive | m5-HT2A ag conf inactive
CCc1nnc(NS(=O)(=O)c2ccc(NC(=O)CCC(=O)O)cc2)s1	HTR2A ag 15 | OPRM1 ag inactive | m5-HT2A ag conf inactive
CCOC(=O)c1[nH]c2ccc(OC)cc2c1NC(=O)CCN1CCSCC1	none
CC(C)(C)C1CCNC(=O)CC1 (stereo not given)	none (no result: VLA-4 inh, MEX-5 binding, GASC-1 inh)
CC(C)N=c1scc(-c2ccco2)n1/N=C/c1ccc(O)c(O)c1	HTR2A ag 18 (no result: MEX-5 binding, GASC-1 inh) | OPRM1 ag 1.1 | m5-HT2A ag conf inactive
CN(C)c1nc2ccccc2n(C)c1=O	none
O=C(C#Cc1ccccc1)c1ccco1	none
O=C(Nc1ccc2nsnc2c1)N1CCCCC1	none
O=C(CC1C(=O)NCCN1Cc1ccccc1C(F)(F)F)NCCn1cccn1 (stereo not given)	HTR2A ag 15.6 | OPRM1 ag inactive | m5-HT2A ag conf inactive
O=C(OCCc1cc2ccccc2c(=O)o1)c1ccccc1C(F)(F)F	none (no result: MEX-5 binding)
CO[C@@H]1CN(C)C(=O)c2ccc(NC(=O)C3CCC3)cc2OC[C@H](C)N(CC2CCCCC2)C[C@H]1C	HTR2A ag 21 (no result: VLA-4 inh, V-ATPase pH, MEX-5 binding, GASC-1 inh) | OPRM1 ag inactive | m5-HT2A ag conf inactive
COc1ccc(CCNC(=O)C(=O)NCCC2CCCCN2S(=O)(=O)c2ccccc2)cc1 (stereo not given)	none
CC(=O)N1CCC2(CC1)C/C(=N\NC(=S)Nc1ccc(C)cc1)c1cc(O)ccc1O2	none
CCc1nn(CC(=O)NCCc2ccc(S(N)(=O)=O)cc2)c(=O)c2cc3sccc3n12	HTR2A ag 26.5 | OPRM1 ag inactive | m5-HT2A ag conf inactive
COc1ccc(CCN2C(=O)C3C4CC(C5C(C(=O)NN)=NOC45)C3C2=O)cc1OC (stereo not given)	none
